High-throughput results: PubChem BioAssay, several laboratories
Compounds with a hit are over-represented: about 2.2% of the library has one in this group of screens.
TROY NFkB inh: TROY signaling inhibition; inhibition, % at 10 µM; 360,000 tested, 0.98% active; AID 1347056; Q293 LMP1-TROYcd NF-kB luciferase reporter, 4 h;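 active = compounds whose plate-normalised and pattern-corrected inhibition of the luciferase reporter signal at the single screening dose is 50% or more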
HSP90 inh: HSP90 refolding inhibition in rabbit reticulocyte lysate. AID 1789. 290,000 tested, 0.91% active. luciferase refolding luminescence, 3 h. inhibition, % at 5.6 µM;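 active = inhibition above the screen-wide mean plus 3 SD, computed separately per campaign, cut at about 16% in these data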;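 also: inhibitors lower the luminescence because luciferase stays unfolded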
TWEAK-Fn14 inh: blocks TWEAK-Fn14 interaction in a reporter cell assay; AID 1159606; inhibition, % at 10 µM; TWEAK-stimulated Fn14 reporter cells, luciferase luminescence, 8 h; 360,000 tested, 2% active; in the data active = inhibition above about 50%
LGR2 antag: inhibitors of bursicon-induced Drosophila LGR2 receptor cAMP signaling; HEK293 LGR2, CRE-luciferase, bursicon-stimulated, 4 h; inhibition, % at 9.99 µM; 380,000 tested, 0.35% active; AID 720647;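 active = drop in luminescence signal, shown as inhibition above about 50% in the replicate tests, limit read from the data, passing the limit was not always enough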;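 also: agonist challenge used bursicon conditioned medium at about half maximal strength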
HSP90 inh confirm: confirmation of HSP90 inhibitors | shares compounds with HSP90 inh | rabbit reticulocyte lysate, luciferase refolding luminescence, 3 h | inhibition, % at 5.9 µM | 2,300 tested, 64% active | AID 1846; in the data active = inhibition above about 18%
luciferase ctr: blocks native firefly luciferase in HSP90 counter-screen | 2,300 tested, 48% active | shares compounds with HSP90 inh | inhibition, % at 5.9 µM | purified native firefly luciferase, luminescence | AID 1847;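 active = inhibition above the mean inhibition of all tested sample wells plus 3 SD, cut at about 10% in these data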
Target sequence (P08659 whole entry, looked up): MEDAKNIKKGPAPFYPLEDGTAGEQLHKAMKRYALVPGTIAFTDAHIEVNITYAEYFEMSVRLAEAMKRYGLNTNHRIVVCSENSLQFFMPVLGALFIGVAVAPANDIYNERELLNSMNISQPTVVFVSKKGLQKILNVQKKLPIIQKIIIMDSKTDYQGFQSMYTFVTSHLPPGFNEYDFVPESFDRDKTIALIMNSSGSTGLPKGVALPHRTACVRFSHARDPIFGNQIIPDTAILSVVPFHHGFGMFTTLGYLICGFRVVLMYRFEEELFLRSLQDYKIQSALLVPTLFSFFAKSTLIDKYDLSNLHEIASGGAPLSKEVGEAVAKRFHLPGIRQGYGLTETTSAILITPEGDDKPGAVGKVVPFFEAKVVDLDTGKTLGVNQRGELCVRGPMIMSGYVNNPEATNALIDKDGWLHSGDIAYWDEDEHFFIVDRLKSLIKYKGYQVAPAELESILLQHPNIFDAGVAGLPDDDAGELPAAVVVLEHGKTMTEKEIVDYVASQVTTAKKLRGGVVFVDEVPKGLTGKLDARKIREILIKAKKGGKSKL
Numbers stand for hits; n = inactive; u = inconclusive; x = no result given.

SMILES | TROY NFkB inh | HSP90 inh | TWEAK-Fn14 inh | LGR2 antag | HSP90 inh confirm | luciferase ctr
CCn1c(SCC(=O)N2CCCCCC2)nc2ccccc2c1=O | n | n | n | n | x | x
N#CC1(C#N)COC23CCCCC2C1(C#N)C(=N)O3 (stereo unspecified) | n | 18 | n | x | n | n
CCOc1ccc(NS(=O)(=O)c2ccc(N)cc2)cc1 | n | n | n | x | x | x
O=C(O)c1ccc(CSc2nc3ccccc3[nH]2)cc1 | n | n | n | n | x | x
CC(=O)Nc1ccc(-c2ccnc3c2CC(C(=O)Nc2cccc(Oc4ccccc4)c2)O3)cc1 (stereo unspecified) | n | x | n | n | x | x
Cc1snc(S(=O)(=O)/C(C#N)=N\Nc2ccccc2)c1C#N | n | n | n | n | x | x
CC(C)(C)c1ccc(C(=O)NC(=S)Nc2nc3c(s2)CCCC3)cc1 | 83.5 | 23.7 | 81.6 | n | 56.7 | 38.2
CC1(C)C2CCC(C2)C1(C)NC(=O)CN1CCOCC1 (stereo unspecified) | n | 28 | n | x | n | n
O=S(=O)(N[C@H]1CC[C@@H](CCn2cc(-c3ccc(F)cc3)nn2)O[C@H]1CO)c1ccccc1F | x | x | x | n | x | x
Cc1cc(/C=N/Nc2nc(N)ncc2[N+](=O)[O-])c(C)n1-c1ccccc1F | x | 77.8 | x | x | 93.8 | 88.9
CCC(=O)N1C[C@@H](O)COC[C@@H]2O[C@@H](CC(=O)N3CCCCC3)CC[C@H]21 | x | x | x | n | x | x
O=C(C[C@@H]1CC[C@@H]2[C@H](COC[C@@H](O)CN2CC2CC2)O1)NCC1CC1 | x | x | x | n | x | x
CC(C)(C)OC(=O)N1Cc2ccccc2C[C@H]1C(=O)NCC(=O)Nc1ccc2c(c1)OCCO2 | 82 | 32 | 96 | n | 52 | 69
C[C@@H]1CN([C@H](C)CO)C(=O)c2cc(C#CCN(C)C)cnc2O[C@@H]1CN(C)Cc1ccc(F)cc1 | x | x | x | n | x | x
CCNC(=O)C[C@@H]1CC[C@@H]2[C@H](COC[C@H](O)CN2Cc2ccncc2)O1 | x | x | x | n | x | x
Cc1ccc(NC(=O)N2CCc3ccccc32)cc1C | n | 18.4 | n | n | 37.1 | 16.6
O=C1c2cccc3cccc(c23)C(=O)N1Cc1cccnc1 | n | n | n | n | x | x
COC(=O)[C@@H]1[C@@H](CO)[C@@H]2Cn3c(ccc(-c4ccccc4)c3=O)[C@@H]2N1C(=O)CC1CC1 | x | x | x | n | x | x
COc1ccc(C(=O)Nc2ccc3ccccc3n2)c(OC)c1OC | 72 | 41 | 88 | 89 | 68 | 65
Cc1cc(NC(=O)c2coc(=O)c(Br)c2)ccc1C(C)C | n | 61.0 | n | n | 80.7 | n
O=C(NCCCCc1ccccc1)c1cccc(NC(=O)C2CCCCC2)c1 | n | x | n | n | x | x
C[C@@H]1CCCCO[C@H](CN(C)S(=O)(=O)c2ccc(Cl)cc2)[C@H](C)CN([C@@H](C)CO)C(=O)c2cc(NC(=O)Nc3ccccc3)ccc2O1 | x | x | x | n | x | x
CC(C)(C)c1ccc(-c2noc(CCC(=O)Nc3cccnc3)n2)cc1 | 58 | 45 | n | n | n | n
O=C(CSc1ncn(-c2ccccc2)n1)N1CCN(c2ccccc2)CC1 | n | 34.8 | n | x | n | n
Nc1ccc(-c2nc3ccc(N)cc3s2)cc1 | n | 54 | 74 | 53 | 69 | 61
SMILES | TROY NFkB inh | HSP90 inh | TWEAK-Fn14 inh | LGR2 antag | HSP90 inh confirm | luciferase ctr
Cn1cccc1C(=O)NCCc1ccccc1 | n | 19 | 56 | n | 39 | 26
CO[C@@H]1CN(C)C(=O)c2cc(NC(=O)c3cc(C)on3)ccc2OC[C@H](C)NC[C@@H]1C | x | x | x | n | x | x
C[C@@H]1CN([C@@H](C)CO)C(=O)Cc2cc(NC(=O)CCN3CCOCC3)ccc2O[C@@H]1CN(C)C(=O)Nc1ccccc1 | x | x | x | n | x | x
C[C@H]1CN([C@@H](C)CO)C(=O)c2cc(-c3ccc(F)cc3)cnc2O[C@H]1CN(C)C(=O)Nc1ccccc1F | x | x | x | n | x | x
CCc1nnc(NC(=O)C2CCN(C(=O)c3ccco3)CC2)s1 | n | n | n | n | x | x
C[C@@H]1CN([C@H](C)CO)C(=O)Cc2cc(NC(=O)Nc3ccc(F)cc3)ccc2O[C@@H]1CN(C)Cc1ccc(Cl)c(Cl)c1 | x | x | x | n | x | x
C[C@@H]1CN([C@@H](C)CO)C(=O)c2cc(C#CC3CCCCC3)cnc2O[C@H]1CN(C)C | x | x | x | n | x | x
COc1cccc(CNc2nc3cc(-c4cccc(C(F)(F)F)c4)sc3c(=O)n2C)c1OC | n | x | n | n | x | x
CCCc1cn(CC[C@H]2CC[C@@H](NC(=O)Nc3ccc4c(c3)OCO4)[C@H](CO)O2)nn1 | x | x | x | n | x | x
C[C@@H]1CN([C@H](C)CO)S(=O)(=O)c2ccc(C#CC3CC3)cc2O[C@@H]1CN(C)C(=O)c1ccccn1 | x | x | x | n | x | x
COc1cccc(/C=N/NC(=O)c2[nH]c(C)c(C(=O)N/N=C/c3cccc(OC)c3O)c2C)c1O | n | 32 | n | x | n | n
CC1Cc2cc(/C(O)=C3/C(=O)C(=O)N(CC4CCCO4)C3c3ccco3)ccc2O1 (stereo unspecified) | n | 22 | n | x | n | 12
Cc1cnc(NC(=O)c2ccc(OCC3CCCO3)cc2)s1 (stereo unspecified) | n | 47 | 85 | 87 | 60 | 51
N/C(=N\OC(=O)c1ccc(Cl)cc1)c1ccccn1 | 70 | 57 | 101 | 90 | 20 | 89
CCCc1nn(C)c(C(=O)Nc2cccc(Cl)c2)c1Cl | 70 | 26 | 78 | n | 35 | 36
CCc1ccc(S(=O)(=O)/N=C2\C=C(Nc3cccc(C(=O)O)c3)C(=O)c3ccccc32)cc1 | n | 69 | 98 | n | 82 | n
C[C@H]1CCCCO[C@@H](CN(C)C(=O)Nc2ccccc2)[C@@H](C)CN([C@@H](C)CO)C(=O)c2cc(NS(=O)(=O)c3cn(C)cn3)ccc2O1 | x | x | x | n | x | x
Cc1cccc(C(=O)N2CCN(c3ccc(C(F)(F)F)cn3)CC2)c1C | n | 38 | n | x | n | n
COc1ccc(-n2c(-c3ccc(Br)cc3)c[n+]3c2CCc2ccccc2-3)cc1 | n | n | n | n | x | x
COc1ccccc1C1CCN(Cc2ccc(Cl)cc2Cl)CC1 | n | 17 | n | n | n | n
C/C(=N/NC(=O)c1ccccn1)c1ccc(O)cc1 | n | 20 | n | n | n | n
CN(C)/C=C1/Sc2ccccc2C1=O | n | 21 | n | x | n | n
O=C(Nc1ccccc1F)c1coc(=O)c(Br)c1 | n | n | n | n | x | x
c1ccc(-c2nc(-c3nccc4ccccc34)oc2-c2ccccc2)cc1 | 60 | 23 | 73 | 60 | 28 | 35
CC=Cc1ccc2n(c1=O)C[C@H]1[C@H](CO)[C@@H](C(=O)NCC3CC3)[C@@H]2N1C(=O)c1ccccc1 (mixture of isomers) | x | x | x | n | x | x
SMILES | TROY NFkB inh | HSP90 inh | TWEAK-Fn14 inh | LGR2 antag | HSP90 inh confirm | luciferase ctr
CN(C)c1ccc(N=Nc2ccccc2Br)cc1 | n | 52 | 77 | u | 65 | 54
Oc1ccc(-c2csc(Nc3ccccn3)n2)cc1 | n | 21 | n | n | n | n
Cc1ccsc1/C=N\NC(=O)c1n[nH]c2c1CCC2 | n | 20 | 81 | 78 | 48 | 43
CO[C@@H]1CN(C)C(=O)c2cc(NS(=O)(=O)c3ccc(Cl)cc3)ccc2OC[C@@H](C)N(C)C[C@H]1C | x | x | x | n | x | x
CN1CCN(c2ccc(NC(=O)N3CCc4ccccc43)cc2)CC1 | 77.2 | 71.8 | 95.0 | 59.7 | 70.5 | 61.1
Cc1ccc2nc(-c3cccc(N)c3)oc2c1 | n | 23 | 78 | n | 67 | 64
Cc1noc(C)c1NC(=O)Nc1cccc2c1O[C@H](CN(C)Cc1ccncc1)[C@@H](C)CN([C@H](C)CO)C2=O | x | x | x | n | x | x
Cc1onc(-c2cccc(Cl)c2Cl)c1C(=O)O/N=C(\N)c1ccc([N+](=O)[O-])o1 | n | 33.5 | n | n | n | n
CCc1ccc(S(=O)(=O)/N=C2/C=C(Sc3ncn[nH]3)C(=O)c3ccccc32)cc1 | 60 | 88 | 96 | x | 33 | 34
